TDP1 cell noCPT: qHTS for Inhibitors of human tyrosyl-DNA phosphodiesterase 1 (TDP1): qHTS in cells in absence of CPT; DT40 Tdp1-/- hTDP1 cells, no CPT, ATP luminescence, 48 h; Potency, µM (top dose mostly 46.2 µM), inactives show at the top dose activity change, negative = growth inhibition, usual class: inhibitors; 420,000 tested, 15% active; AID 686978, 2013; also: potency is read from the fitted curve at half-maximal effect; nearly all actives have a fitted effect of over 55% in size
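Readout: luminescence from CellTiter-Glo after 30 min in the dark at RT. Cells: DT40 Tdp1-/- with stable hTDP1, 400/well. Exposure: compounds alone, ≥48 hr, 37 °C.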
HT1080 IDH1KD tx: kills HT-1080 cells with IDH1 knockdown. HT-1080 IDH1 knockdown viability, ATP luminescence, 48 h. Potency, µM (doses to about 46.1 µM), for inactives: at the highest dose activity, negative = toxicity, most hits filed as cytotoxic. 360,000 tested, 2% active;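 also: potency is read from the fitted curve at half-maximal effect; 0% = DMSO wells and -100% = cell-free medium wells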
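Knockdown cells (IDH1KD HT-1080) received compounds 2 h after plating at 750 cells/well and were kept 48 h at 37 °C in 5% FBS RPMI. A CellTiter-Glo luminescence read gave % activity for curve fitting.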
TDP1 cell CPT: DT40-hTDP1 cell growth loss with CPT; chicken DT40 Tdp1-/-;hTDP1 cells + 20 nM CPT, ATP luminescence, 48 h; Potency, µM (series often up to 46.2 µM), without a hit: top-dose activity change, negative = growth inhibition, actives largely listed as inhibitors; 420,000 tested, 12% active; also: potency is read from the fitted curve at half-maximal effect; nearly all actives have a fitted effect of over 55% in size
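Chicken DT40 Tdp1-/- cells complemented with human TDP1, 400 cells/well, exposed to compounds plus 20 nM camptothecin for at least 48 h at 37 C; viability read as ATP content by CellTiter-Glo luminescence.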
HT1080-NT tox: kills 2HG-producing HT-1080-NT fibrosarcoma cells; HT-1080-NT fibrosarcoma viability, CellTiter-Glo ATP luminescence, 48 h; Potency, µM (top dose mostly 46.1 µM), for inactives: at the highest dose activity, negative = less viability, usual class: cytotoxic; 360,000 tested, 1.6% active; AID 686970;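 also: NT is the 2HG producing partner of a matched IDH1 knockdown line; potency is read from the fitted curve at half-maximal effect; 0% = DMSO-treated cells and -100% = media-only wells without cells; nearly all actives have a fitted effect of over 55% in size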
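750 cells/well, RPMI + 5% FBS; 2 h settle, compound pin-transfer, 48 h at 37 degrees C. CellTiter-Glo 10 min RT, luminescence. Normalized to DMSO and media-only wells.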
IL-1B inflam inh: inhibitors of inflammasome signaling (IL-1 beta secretion); activity change, % at 57.5 µM; 360,000 tested, 4.7% active; THP-1 LPS/ATP IL-1B secretion, AlphaLISA, 16 h; active compounds read low; AID 743279; in the data active = activity change below about -50%; inconclusive = mostly about -30% to -49%
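THP-1 cells pretreated 1 hr with compounds (up to 57.5 uM final), then stimulated with LPS (250 ng/mL final) plus ATP (1.25 mM final); secreted IL-1B measured by AlphaLISA after 16 hr, decreased signal indicating inhibition.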
* marks the source's active call; other numbers are inactive results; i = inactive; u = inconclusive; x = no result given. An excerpt weighted towards active compounds, which were near 19% of everything screened. Unless noted, calls follow the shape of the dose curve; as a rule, active = well fitted curve in the direction sought with a large enough effect; inconclusive = small, poorly fitted or top-dose-only effect, or another doubt; inactive = no such curve, though single readings can be large; an effect the other way counts as inactive or inconclusive. Unless noted, % is scaled to controls: 0 for no effect and ±100 for the full control effect.

SMILES	TDP1 cell noCPT	HT1080 IDH1KD tx	TDP1 cell CPT	HT1080-NT tox	IL-1B inflam inh
CCOc1ccc2nc(N3CCN(C(=O)c4ccc(S(=O)(=O)CC)cc4)CC3)sc2c1	18µM*	x	18µM*	x	x
CCOc1ccc(N2C(=O)CC(Sc3nc4ccc(OCC)cc4s3)C2=O)cc1 (configuration not stated)	4.6µM*	18%	4.1µM*	17%	14
Nc1cccc(-n2nnnc2CN2CCOCC2)c1	16µM*	16%	u	17%	-18
CCCCC(=O)Nc1nnc(C2=COCCO2)o1	8%	13%	8%	13%	2
O=C(COc1ccc2ccccc2c1)Nc1ccccc1C(=O)O	u	-1%	u	3%	17
COc1ccc(N2CCN(C(=O)c3nc4nc(C)cc(C)n4n3)CC2)cc1	-9%	9%	-12%	6%	11
COc1ccc(S(=O)(=O)N2CCOCC2)cc1NC(=O)CN1CCC(Cc2ccccc2)CC1	16µM*	-20%	16µM*	-15%	i
COc1cc(NC(=O)N2CCc3nc(NCc4cccc(Oc5ccccc5)c4)ncc3C2)cc(OC)c1OC	u	u	u	u	53
Cc1cc2nc(/N=C(\N)NC(=O)N3c4ccccc4Sc4ccccc43)nc(C)c2cc1C	15µM*	22%	u	19%	-7
CCOc1ccc2nc(NCCNC(=O)Nc3ccccc3)c(C#N)cc2c1	u	u	-27%	u	1
Cc1ccc2nc3c(c(Nc4ccc(O)cc4)c2c1)CCC3	18µM*	-21%	u	-16%	-6
NC(=O)C1CCN(C2=C(NS(=O)(=O)c3ccccc3)C(=O)c3ccccc3C2=O)CC1	u	-21%	-24%	-2%	36
NS(=O)(=O)c1ccc(NC(=S)NCc2ccccc2Cl)cc1	u	-2%	-23%	-4%	-3
O=C(NC1CC2CCCC(C1)N2Cc1ccco1)NC12CC3CC(CC(C3)C1)C2 (configuration not stated)	18µM*	4%	21µM*	-1%	-4
CCS(=O)(=O)c1cccc(C(=O)N2CCN(c3nc4c(C)ccc(Cl)c4s3)CC2)c1	u	x	16µM*	x	x
Cc1cc(C)n(C(=O)CCCCCCCCC(=O)n2nc(C)cc2C)n1	-8%	1%	16%	2%	7
N/C(=N\OC(=O)c1cccs1)c1ccccc1	u	-6%	u	3%	-14
OCCCc1nc2n(n1)C(c1ccccc1)C=C(c1ccc(F)cc1)N2 (configuration not stated)	-11%	16%	-13%	-3%	-3
O=C(NCc1ccccn1)c1c(-c2ccccc2)sc2ccccc12	u	3%	23µM*	0%	81
COc1ccc(N(C)C(=O)c2ccc3c(Cl)c4c(nc3c2)CCCC4)c(OC)c1	-29%	u	u	u	u
O=C(CN1C(=O)COc2ccc(S(=O)(=O)N3CCCCC3)cc21)NCc1ccccc1Cl	1%	-2%	-10%	0%	u
O=C(CCc1ccccc1)N1CCN(c2ccccn2)CC1	-19%	8%	-24%	7%	-3
CC(=O)Nc1cccc(-c2ccnc3c2CC(C(=O)Nc2ccc(F)c(Cl)c2)O3)c1 (configuration not stated)	18µM*	u	18µM*	u	-18
CC(NNC(=S)N1CCN(c2ccccn2)CC1)c1nccc2ccccc12 (configuration not stated)	0.018µM*	u	0.0092µM*	-19%	-101*
CCOC(=O)/C=c1/s/c(=C\c2c(OC)ccc3ccccc23)c(=O)n1CC(=O)NCC1CCCO1 (configuration not stated)	26µM*	u	23µM*	16µM*	6
SMILES	TDP1 cell noCPT	HT1080 IDH1KD tx	TDP1 cell CPT	HT1080-NT tox	IL-1B inflam inh
Clc1ccc(CSc2ncnc3nc[nH]c23)cc1	23µM*	u	u	-12%	-3
Cc1nn(CC(=O)N(C)c2c(N)n(Cc3ccccc3)c(=O)[nH]c2=O)c(C)c1[N+](=O)[O-]	-8%	-4%	-7%	-2%	17
CC(Oc1ccccc1)C(=O)Nc1nc2c(s1)C(=O)CC(C)(C)C2 (configuration not stated)	-6%	2%	-4%	3%	-11
Cc1ccc(C(=O)Cn2c(NCCO)nc3ccccc32)cc1	u	-8%	3%	-17%	-19
CC(C)Cn1c(N)c(C(=O)COC(=O)/C=C/c2cccs2)c(=O)n(C)c1=O	16µM*	-13%	u	u	-4
Cc1cc(/C=N/O)c(C)n1-c1ccc(Br)cc1	u	-9%	1%	18%	0
CN(C)CCCNC(=O)N1c2ccccc2Sc2ccccc21	-2%	-2%	13%	-2%	-28
O=C(CNC(=O)c1ccc(Br)o1)Nc1cccc(S(=O)(=O)N2CCOCC2)c1	2%	1%	2%	3%	15
O=C(NCCN1CCOCC1)c1ccccc1N1C(=O)[C@@H]2Cc3c([nH]c4ccccc34)C(c3ccccc3)N2C1=O (some centres not stated)	u	-13%	u	2%	-6
O=c1[nH]c(=S)[nH]c2c1[C@H](C1CC1)O[C@H](CCc1ccccc1)C2	13µM*	-8%	u	-10%	1
O=C(/C=C/c1ccc(OC2CSC2)cc1)c1ccccc1	18µM*	u	18µM*	u	-11
O=C(CC1C(=O)NCCN1Cc1ccc(-c2ccccc2)cc1)NCCOc1cccnc1 (configuration not stated)	16µM*	-11%	u	-10%	-3
O=[N+]([O-])c1ccc(S(=O)(=O)NN=CCCc2ccccc2)cc1	-3%	-4%	14%	-2%	1
Cn1c(=O)c2c(-c3ccccc3)n(-c3ccc(N)cc3)cc2n(C)c1=O	15µM*	1%	u	-12%	5
CCCCNS(=O)(=O)c1cc2c3c(c1)CCN3C(=O)CC2	0%	2%	9%	0%	26
C=CCNc1nc(-c2ccc(O)c(C(N)=O)c2)cs1	18µM*	3%	13µM*	1%	-7

Screening data deposited in PubChem BioAssay by National Center for Advancing Translational Sciences (NCATS).
